SKN-1 inh = blocks SKN-1 activity in C. elegans; 360,000 tested, 0.49% active; C. elegans VP596 Pgst-4::GFP/RFP ratio, acrylamide-induced, 24 h; AID 624304; inhibition, % at 21.8 µM;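 active = interference check ratio from 0.5 to 1.5 plus GFP to RFP signal ratio inhibition reaching or exceeding a fixed threshold, cut at about 30% in these data, passing the limit was not always enough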
Cardio protect = modulators protecting cardiomyocytes from myocardial damage; protection from H2O2 cell death, % at 20 µM; H9c2 cardiomyocytes, H2O2 injury protection, ATPLite, 2 h; AID 588492; 360,000 tested, 0.63% active;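 active = compounds giving at least 50% protection of heart cells from peroxide-induced death in the single-dose screen, raw or plate-pattern-corrected value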;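 also: 0% = DMSO wells with peroxide and 100% = DMSO wells without peroxide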
H9c2 TAG inh = reduces triacylglycerol accumulation in H9c2 cells; 230,000 tested, 0.66% active; AID 651582; inhibition, % at 12.5 µM; Nile Red lipid (TAG) fluorescence; cells loaded with 200 µM oleic acid;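 active = pattern-corrected inhibition of lipid staining of at least 50% with the nuclear-stain viability signal not falling by more than 50%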;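 also: 0% = DMSO wells and 100% = triacsin C control wells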
iPSC survival up = hiPSC single-cell survival enhancement; ATPlite luminescence; 100% = ROCK inhibitor wells, 0% = DMSO; survival enhancement, % at 20 µM; 360,000 tested, 0.044% active; AID 602274; in the data active = survival enhancement above about 18%;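 also: cells exposed to compounds for 16 hours before the ATP read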
CRFR2-BP antag = blocks CRF-induced signaling of the CRF-BP/CRF-R2 complex; 350,000 tested, 0.59% active; HEK293 CRF-R2/CRF-BP, CRF-induced calcium fluorescence; AID 588475; inhibition, % at 11.8 µM;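 active = inhibition of the ligand-induced calcium signal above about 50% at the single tested concentration, limit read from the data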
CRFR2-BP ag = CRF-BP/CRF-R2 complex agonism; HEK293 CRF-R2/CRF-BP, calcium dye fluorescence (FLIPR); percent of saturating CRF peptide response; 350,000 tested, 0.46% active; activation, % at 13.2 µM;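 active = activation of at least 50%, plus an integration ratio under a set limit after plate pattern correction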;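 also: plate controls were neutral control wells without compound for no effect and CRF at EC100 for full effect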
* marks the source's active call; other numbers are inactive results; x = no result shown. Most compounds without a hit are left out; they make up all but 2.5% or so of the library.

SMILES | SKN-1 inh | Cardio protect | H9c2 TAG inh | iPSC survival up | CRFR2-BP antag | CRFR2-BP ag
CCC(=O)Nc1cccc(-n2nnnc2SCC(=O)N2CCCCC2)c1 | -2 | -11 | -6 | 2 | -164 | 89*
O=C(Nc1ncc(S(=O)(=O)c2ccc([N+](=O)[O-])cc2)s1)c1ccccc1F | 4 | -13 | 5 | -1 | -20 | 57*
CC(C)Cc1ccc(-c2cc3nc(NCCCn4ccnc4)ccn3n2)cc1 | 25 | -10 | 8 | -5 | x | x
CCCCCCCCCCCCCCCCCCNc1ccn(C2OC(COP(=O)(O)OCC3OC(n4cc(F)c(=O)[nH]c4=O)CC3O)C(O)C2O)c(=O)n1 (stereo not drawn) | -2 | -2 | 5 | 1 | 20 | 21
N=C(N)SCc1nc2ccccc2c(=O)n1-c1ccccc1Cl | -7 | 9 | 16 | 1 | -9 | -2
CCCC(=O)OCC1CN(Cc2ccco2)S(=O)(=O)c2c(F)cccc2O1 (stereo not drawn) | 3 | 11 | 0 | 2 | -2 | -6
OCCN1CCN(c2nc(NCc3ccco3)c3ccccc3n2)CC1 | -8 | -6 | 6 | 1 | 9 | 2
COc1ccc(Cc2n[nH]c(=S)n2-c2cc(C)ccc2C)cc1OC | 6 | 2 | x | -1 | x | x
CN(C)/C=C1\C=C2C(=O)c3ccccc3N2C1=O | -55 | 27 | -64 | -1 | -220 | 217*
O=S(=O)(c1ccc(S(=O)(=O)N(Cc2ccccc2)Cc2ccco2)cc1)N1CCCC1 | 4 | -12 | x | -3 | 1 | 21
C=CCc1cccc2cc(C(=O)N3CCN(C(=O)c4ccccc4)CC3)c(=O)oc12 | 3 | 5 | x | -1 | 9 | -4
C=CCN1C(=O)c2ccc(C(=O)N3CCN(S(=O)(=O)c4cccc(Cl)c4)CC3)cc2C1=O | 0 | 1 | 3 | 0 | 13 | -1
CCOc1cc(C(c2c(C)[nH][nH]c2=O)c2c(C)[nH][nH]c2=O)ccc1OS(=O)(=O)c1ccc(C)cc1 | 46* | 3 | x | -1 | 5 | -2
Cc1ccc(CC(=O)NCCCc2ccccc2)cc1 | -1 | -3 | -12 | 9 | 60* | -4
CCN(C(=O)COC(=O)C(C)(C)Oc1ccc(Cl)cc1)c1c(N)n(Cc2ccccc2)c(=O)[nH]c1=O | 4 | -2 | -1 | 0 | -6 | 2
CCOc1ccc(N=C2NC(=O)S/C2=C\c2ccc(Cl)cc2)cc1 | -30 | -17 | 20 | -1 | -3 | 0
Cc1ccc(C(=O)CSc2nnc(C3CC3)n2C2CC2)s1 | 16 | 4 | -2 | 1 | 5 | 0
COc1ccc(C(=O)COC(=O)C(CCCCN2C(=O)C3C4C=CC(C4)C3C2=O)N2C(=O)C3C4C=CC(C4)C3C2=O)cc1 (stereo not drawn) | -5 | 75* | x | 4 | 3 | 1
COc1cc(C#Cc2c(-c3cncn3C)n(C)c3ccc(-c4ccc(OC)nc4)cc23)cc(OC)c1 | -8 | -2 | 103* | -2 | 1 | 2
CCOc1ccc(C(=O)NCC(=O)NCC(c2ccco2)N2CCCCC2)cc1 (stereo not drawn) | 0 | -1 | 3 | -1 | -12 | -1
CCCCOc1ccc(OCCCN2CCOCC2)cc1 | -3 | -7 | -21 | -1 | 0 | 3
COc1ccc(/C=N/NC(=O)COc2ccccc2-c2ccccc2)cc1 | 22 | -10 | 59* | -1 | -11 | 1
CCOc1ccc(/C=N/NC(=O)c2nnn(-c3nonc3N)c2-c2ccc(OCC)cc2)cc1 | -4 | 2 | x | 1 | -141 | -2
O=C(Nc1cc(Br)c(O)c(Br)c1)c1cccc(NC(=O)c2ccco2)c1 | 2 | -3 | x | 0 | -8 | 1
CCCCCCc1cc2cc(C(=O)NCc3ccccc3)c(=N)oc2cc1O | 8 | -17 | x | 0 | -109 | 175*
SMILES | SKN-1 inh | Cardio protect | H9c2 TAG inh | iPSC survival up | CRFR2-BP antag | CRFR2-BP ag
CN1C(=O)C(N=Nc2ccc([N+](=O)[O-])cc2)SC1=S (stereo not drawn) | 96* | -10 | -25 | -2 | 68* | 70*
CCOC(=O)Cc1csc(SC(C)C(=O)NC2CCCCC2C)n1 (stereo not drawn) | -21 | -6 | -15 | -1 | -1 | -2
CC(=O)N(C)C[C@@H]1Oc2ncc(Br)cc2C(=O)N([C@H](C)CO)C[C@@H]1C | -6 | 5 | 1 | 3 | 3 | -1
c1ccc(-c2nn3c(-c4ccco4)nnc3s2)nc1 | 7 | 81* | x | -1 | -10 | -2
COC(=O)/C=C1\SC(=Nc2ccc(Cl)c(Cl)c2)NC1=O | 0 | -15 | 25 | 1 | 32 | 0
COc1cccc(N2CC(O)=C(c3nc4ccccc4s3)C2=N)c1 | -3 | -1 | x | -1 | 10 | -2
CN(/N=C/c1cc([N+](=O)[O-])ccc1O)c1ccccc1 | 3 | -6 | x | -1 | 20 | -2
CC1CCN(S(=O)(=O)c2ccc3c(c2)NC(=O)CS3)CC1 | 15 | 4 | x | 0 | 63* | 1
COCCn1c(-c2ccccc2)csc1=Nc1cccnc1 | 2 | -12 | x | 1 | 92* | 0
COc1cc([N+](=O)[O-])ccc1NC(=O)CSc1n[nH]c(C(C)C)n1 | -3 | 4 | -16 | 0 | -5 | 0
O=c1cc[nH]c2c(Cl)cccc12 | 21 | 19 | x | 1 | 92* | -2
COc1cccc(/C=N/NC(=O)c2c(-c3ccccc3)noc2C)c1O | 1 | 41 | 29 | 0 | 22 | -1
NS(=O)(=O)c1ccc(CCNc2ccn3nc(-c4ccc(OCCN5CCOCC5)cc4)cc3n2)cc1 | -12 | 66* | 10 | 1 | x | x
Cc1nnc(-c2cccc(Br)c2)c2cn(-c3cccc(Br)c3)nc12 | 36* | 7 | x | -2 | 29 | -1
O=C(Nc1ccncc1)c1cc(S(=O)(=O)N2CCOCC2)ccc1Cl | 3 | 3 | 4 | 26* | 14 | 0
O=C(CNC(=O)c1ccccc1)OC(C(=O)Nc1cc(C(F)(F)F)ccc1Cl)c1ccccc1 (stereo not drawn) | -6 | -4 | -10 | 19* | -6 | 3
Cn1cc(Cl)c(-c2n[nH]c(=S)n2-c2ccc(F)cc2)n1 | -5 | 0 | -1 | 0 | 5 | 1
COc1ccc(CCC(=O)N(C)CC(=O)Nc2cc(C)ccc2C)cc1 | 3 | -1 | -23 | 1 | -2 | -1
COC(=O)c1ccc(Nc2cc(C)nc3ncnn23)cc1 | 37* | 3 | 17 | -2 | -14 | -1
CN(c1ccccc1)c1ccc(/C=C(\CCC(=O)O)c2nc3ccccc3s2)cc1[N+](=O)[O-] | 7 | 0 | x | -1 | 52* | -2
O=[N+]([O-])c1ccc(/C=C/C2=NN(c3ccccc3)C(c3ccco3)C2)cc1 (stereo not drawn) | 31 | -1 | x | 4 | -174 | 182*
CC1(c2ccc(OC(F)F)cc2)NC(=O)N(CC(=O)Nc2cccc(S(N)(=O)=O)c2)C1=O (stereo not drawn) | -5 | 5 | 10 | 0 | -24 | -2

High-throughput results as filed in PubChem.
